The values below come from PubChem BioAssay (NCATS).

A number with no mark means an inactive call. Results filed as inconclusive are left out. The source made the active and inactive calls. Unless noted, calls follow the shape of the dose curve; as a rule, active = well fitted curve in the direction sought with a large enough effect; inconclusive = small, poorly fitted or top-dose-only effect, or another doubt; inactive = no such curve, though single readings can be large; an effect the other way counts as inactive or inconclusive.

Test [1] concerns the target T1, Tyrosine-protein phosphatase non-receptor type substrate 1 (Homo sapiens) + Leukocyte surface antigen CD47 (Homo sapiens) (UniProt P78324+Q08722). Briefly: CD47-SIRPalpha protein protein interaction - Alpha assay qHTS validation (AID 1347059).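 Also: bead proximity luminescence from CD47 binding SIRPalpha after compound preincubation with SIRPalpha.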 The gist of the method: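 Soluble extracellular domains: Avi-tag biotinylated SIRPalpha (25 nM) preincubated 30 min RT with compound, then 6His-CD47 (12.5 nM) 30 min; Ni-NTA acceptor and streptavidin donor beads (10 ug/mL) 30 min, AlphaScreen read. PBS pH 7.4, 0.05% IGEPAL.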

The target of test [2] is Parathyroid hormone/parathyroid hormone-related peptide receptor (Homo sapiens) (UniProt Q03431). The experiment in a line: qHTS for PTHR1 Agonists: Optimization Screen against the NCGC LOPAC library (AID 1347079).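 Also: GloSensor cAMP luminescence in HEK-293 GP2 cells expressing human PTHR1 with IBMX.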 The gist of the method:
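Compounds were tested across a qHTS titration. PTHR1-expressing GP2 cells report cAMP rises via GloSensor luminescence after 1 hr compound exposure at 37C with IBMX present.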

Test [3] in a line: qHTS of pediatric cancer cell lines to identify multiple opportunities for drug repurposing: Primary screen for TC32 cells (AID 1347089). Also: nearly all actives have a fitted effect of over 60% in size. The gist of the method:
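In the primary qHTS, MIPE compounds were tested at 11 concentrations (0.78 nM to 46 µM) and NPC compounds at 8 (0.59 nM to 46 µM) on TC32 cells for 48 h. CellTiter-Glo luminescence gave viability.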
On the technique in general: In qHTS, concentration-response curves come from the screen itself.

A short description of test [4]: qHTS of pediatric cancer cell lines to identify multiple opportunities for drug repurposing: Primary screen for DAOY cells (AID 1347090). Also: nearly all actives have a fitted effect of over 55% in size. Also: potency is read from the fitted curve at half-maximal effect. The gist of the method: (§1)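 Eight- or eleven-point concentration series, 48 h treatment at 37 degrees C in growth media; readout CellTiter-Glo luminescence. Potency and efficacy were taken from the concentration-response curves.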

A short description of test [5]: qHTS of pediatric cancer cell lines to identify multiple opportunities for drug repurposing: Primary screen for SJ-GBM2 cells (AID 1347091). Also: potency is read from the fitted curve at half-maximal effect. The method in brief: as §1
Test [6] is described as follows: qHTS of pediatric cancer cell lines to identify multiple opportunities for drug repurposing: Primary screen for A673 cells (AID 1347092). Also: nearly all actives have a fitted effect of over 45% in size. Also: potency is read from the fitted curve at half-maximal effect. The method in brief:
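48 h compound exposure, A673, 500-1,000 cells/well, 37 degrees C/5% CO2. MIPE: 11-point, 0.78 nM-46 µM; NPC: 8-point, 0.59 nM-46 µM (final). Readout CellTiter-Glo luminescence after 15 min RT.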

The nature of test [7]: qHTS of pediatric cancer cell lines to identify multiple opportunities for drug repurposing: Primary screen for SK-N-MC cells (AID 1347093). Also: potency is read from the fitted curve at half-maximal effect. The method in brief:
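Metabolically active cells were quantified by ATP-dependent luminescence (CellTiter-Glo, 15 min at room temperature) following 48 h treatment. Cells had been plated at 500-1,000 per well and settled for 5 h beforehand.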

Test [8] in a line: qHTS of pediatric cancer cell lines to identify multiple opportunities for drug repurposing: Primary screen for BT-37 cells (AID 1347094). Also: series mostly up to about 57 µM. The gist of the method:
(§2)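 500-1,000 cells/well; 5 h pre-incubation 37 °C/5% CO2; compound pinned; 48 h; CellTiter-Glo, 15 min RT; luminescence. MIPE 11-pt from 0.78 nM, NPC 8-pt from 0.59 nM final. Bortezomib 2.3 µM final as positive control.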

Test [9] in a line: qHTS of pediatric cancer cell lines to identify multiple opportunities for drug repurposing: Primary screen for NB-EBc1 cells (AID 1347095). The method in brief:
as §2

Test [10] is described as follows: qHTS of pediatric cancer cell lines to identify multiple opportunities for drug repurposing: Primary screen for U-2 OS cells (AID 1347096). Also: nearly all actives have a fitted effect of over 50% in size. The gist of the method:
(§3)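 Cells (500-1,000/well) in growth media were settled 5 h at 37 degrees C, then given compounds for 48 h. Viability was read as CellTiter-Glo luminescence. Primary runs used MIPE at 11 points (0.78 nM-46 µM) and NPC at 8 points (0.59 nM-46 µM); follow-ups used 11 points.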

Test [11] can be described thus: qHTS of pediatric cancer cell lines to identify multiple opportunities for drug repurposing: Primary screen for Saos-2 cells (AID 1347097). Also: nearly all actives have a fitted effect of over 40% in size. The gist of the method:
as §2

Test [12] is described as follows: qHTS of pediatric cancer cell lines to identify multiple opportunities for drug repurposing: Primary screen for NB1643 cells (AID 1347099). Also: nearly all actives have a fitted effect of over 50% in size. Also: potency is read from the fitted curve at half-maximal effect. The gist of the method:
as §2

The nature of test [13]: qHTS of pediatric cancer cell lines to identify multiple opportunities for drug repurposing: Primary screen for LAN-5 cells (AID 1347100). Also: potency is read from the fitted curve at half-maximal effect. The method in brief: as §3
Test [14] is described as follows: qHTS of pediatric cancer cell lines to identify multiple opportunities for drug repurposing: Primary screen for Rh18 cells (AID 1347102). Also: nearly all actives have a fitted effect of over 65% in size. The method in brief: as §3
Test [15] can be described thus: qHTS of pediatric cancer cell lines to identify multiple opportunities for drug repurposing: Primary screen for OHS-50 cells (AID 1347103). Also: nearly all actives have a fitted effect of over 40% in size. The gist of the method: (§4)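 Cells (500-1,000/well) rested 5 h, then received compounds for 48 h; metabolically active cells were measured by CellTiter-Glo luminescence. Final concentrations spanned up to 46 µM (MIPE, 11-point) or 0.59 nM-46 µM (NPC, 8-point) in primary screens, 11-point in follow-ups.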

The nature of test [16]: qHTS of pediatric cancer cell lines to identify multiple opportunities for drug repurposing: Primary screen for RD cells (AID 1347104). Also: nearly all actives have a fitted effect of over 55% in size. Also: potency is read from the fitted curve at half-maximal effect. The gist of the method: as §2
A short description of test [17]: qHTS of pediatric cancer cell lines to identify multiple opportunities for drug repurposing: Primary screen for MG 63 (6-TG R) cells (AID 1347105). Also: nearly all actives have a fitted effect of over 50% in size. The gist of the method:
as §2

Test [18] addresses T1, Tyrosine-protein phosphatase non-receptor type substrate 1 (Homo sapiens) + Leukocyte surface antigen CD47 (Homo sapiens). The experiment in a line: CD47-SIRPalpha protein protein interaction - HTRF assay qHTS validation (AID 1347058; active = well fitted curve in the direction sought with a large enough effect in the signal ratio, not every such curve was filed as active; the % refers to the signal ratio; also: series mostly up to about 38 µM). The gist of the method:
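TR-FRET read (Ch1/Ch2 ratio) of soluble extracellular CD47 and Avi-biotinylated SIRPalpha domains in PBS pH 7.4 with 0.05% IGEPAL; 7-point compound titration. Sequential 30 min room-temperature steps; non-biotinylated SIRPalpha as control inhibitor.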

The nature of test [19]: qHTS of pediatric cancer cell lines to identify multiple opportunities for drug repurposing: Primary screen for BT-12 cells (AID 1347101). Also: nearly all actives have a fitted effect of over 25% in size. Also: potency is read from the fitted curve at half-maximal effect. The method in brief:
as §4

Test [20] in a line: qHTS of pediatric cancer cell lines to identify multiple opportunities for drug repurposing: Primary screen for SK-N-SH cells (AID 1347098).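 Also: DMSO served as neutral control and bortezomib at 2.3 µM as positive control; nearly all actives have a fitted effect of over 65% in size.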 The gist of the method: as §4

T1 sequence (P78324 whole entry, looked up, the tested form may be a part): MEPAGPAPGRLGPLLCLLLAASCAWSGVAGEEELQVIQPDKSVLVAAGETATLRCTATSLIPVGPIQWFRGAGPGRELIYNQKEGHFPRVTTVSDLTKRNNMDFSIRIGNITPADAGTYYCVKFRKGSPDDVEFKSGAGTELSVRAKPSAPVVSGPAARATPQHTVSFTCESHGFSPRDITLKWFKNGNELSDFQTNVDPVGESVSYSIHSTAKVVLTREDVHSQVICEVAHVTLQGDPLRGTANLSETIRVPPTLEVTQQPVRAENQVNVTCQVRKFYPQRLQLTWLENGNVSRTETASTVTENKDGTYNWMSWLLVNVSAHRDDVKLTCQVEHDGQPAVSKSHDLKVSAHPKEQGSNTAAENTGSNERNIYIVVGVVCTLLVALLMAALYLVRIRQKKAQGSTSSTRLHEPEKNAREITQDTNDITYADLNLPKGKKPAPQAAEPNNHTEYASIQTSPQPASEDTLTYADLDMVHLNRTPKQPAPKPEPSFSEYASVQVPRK
T1 sequence (Q08722 whole entry, looked up, the tested form may be a part): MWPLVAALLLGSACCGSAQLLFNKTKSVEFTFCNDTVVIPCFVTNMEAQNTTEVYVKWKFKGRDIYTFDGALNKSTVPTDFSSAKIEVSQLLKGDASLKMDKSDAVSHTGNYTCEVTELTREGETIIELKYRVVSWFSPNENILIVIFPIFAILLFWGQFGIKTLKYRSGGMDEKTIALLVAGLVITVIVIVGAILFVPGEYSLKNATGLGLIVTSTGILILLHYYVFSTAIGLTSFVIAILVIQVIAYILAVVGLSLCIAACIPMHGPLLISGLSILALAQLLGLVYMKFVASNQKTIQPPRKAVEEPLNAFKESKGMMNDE
Sequence of Parathyroid hormone/parathyroid hormone-related peptide receptor (Homo sapiens) (Q03431 whole entry, looked up): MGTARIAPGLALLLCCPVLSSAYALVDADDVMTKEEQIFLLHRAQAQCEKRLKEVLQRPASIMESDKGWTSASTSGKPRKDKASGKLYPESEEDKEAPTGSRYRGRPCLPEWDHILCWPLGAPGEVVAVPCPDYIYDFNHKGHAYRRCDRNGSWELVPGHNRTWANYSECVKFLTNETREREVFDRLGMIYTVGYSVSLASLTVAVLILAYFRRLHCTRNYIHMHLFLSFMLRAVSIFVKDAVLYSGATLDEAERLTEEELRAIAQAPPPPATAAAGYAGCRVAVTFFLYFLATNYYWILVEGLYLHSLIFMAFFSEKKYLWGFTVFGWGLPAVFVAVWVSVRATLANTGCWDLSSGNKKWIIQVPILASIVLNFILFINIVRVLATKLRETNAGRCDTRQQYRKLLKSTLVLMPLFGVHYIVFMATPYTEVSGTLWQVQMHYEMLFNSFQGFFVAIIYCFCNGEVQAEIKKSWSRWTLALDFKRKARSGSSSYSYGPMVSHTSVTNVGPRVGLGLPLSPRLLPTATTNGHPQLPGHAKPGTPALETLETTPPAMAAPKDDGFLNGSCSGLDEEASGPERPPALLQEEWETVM

Consider `CC1(C)NC(=O)N(c2ccc([N+](=O)[O-])c(C(F)(F)F)c2)C1=O`, for which the Potency entry in test [1], in test [3], in test [4], in test [5], in [6] and in test [7] was “inactive” each time. Further, the Potency result in test [8], in test [9], in test [10], in [11], in test [12] and in test [13] was “inactive” in each case. Besides, the Potency entry in test [14], in test [15], in test [16] and in test [17] was “inactive” throughout. Further, the call in test [2] was inactive.
For the compound `CN(C)CCCC1(c2ccc(F)cc2)OCc2cc(C#N)ccc21` (stereo not given), the result in test [18] and in test [2] was inactive. In addition, the Potency entry in [1], in test [3], in test [5], in test [10], in test [13] and in [19] was “inactive” in each case. Further, the Potency entry in test [14] and in test [17] was “inactive” throughout. Moreover, the Potency in [6] was 29.6 µM (active); in [7], 11.8 µM (active); in test [12] it was 16.6 µM (active); in [16], 29.6 µM (active).
Consider `O=c1cc(N2CCOCC2)oc2c(-c3ccccc3)cccc12`, for which the result in [18] and in test [2] was inactive. In addition, the Potency result in test [1], in [10] and in test [13] was “inactive” in each case. In addition, the Potency is 16.6 µM (active) in test [5], 9.35 µM (active) in [7] and 20.9 µM (active) in test [12].
Turning to `O=C1c2c(O)cc(O)cc2OC(c2ccc(O)c(O)c2)C1O` (stereo not given), the outcome in [18] and in test [2] was inactive. Also, the Potency result in test [1], in test [3], in test [4], in [6], in test [8] and in test [10] was “inactive” each time. In addition, the Potency result in test [19], in test [14] and in test [16] was “inactive” each time. Further, the Potency in [7] is 4.69 µM (active).
As for `O=c1ccc2ccc(O)c(O)c2o1`, the Potency result in test [1], in [3], in test [5], in test [8], in [11] and in test [14] was “inactive” in each case. Moreover, the Potency result in test [17] is “inactive”. The compound was classed as inactive in test [2]. For the same compound, the Potency is 7.43 µM (active) in test [4] and 5.9 µM (active) in [6].
On to `CNC[C@H](O)c1ccc(O)c(O)c1`, for which the result in test [18] and in test [2] was inactive. The Potency entry in [1], in test [3], in [4], in [7], in test [8] and in test [10] was “inactive” each time. Further, the Potency entry in test [11], in [13], in test [19], in test [14] and in [16] was “inactive” each time. Besides, the Potency in test [6] is 42.9 µM (active).
On to `Cc1c(OCC(F)(F)F)ccnc1CS(=O)c1nc2ccccc2[nH]1` (stereo not given), for which the outcome in [18] and in test [2] was inactive. Also, the Potency result in [1], in [3], in test [4], in [5], in test [6] and in test [8] was “inactive” in each case. The Potency entry in test [10], in test [11], in [12], in [13], in test [19] and in test [14] was “inactive” in each case. In addition, the Potency result in test [16] and in test [17] was “inactive” each time.
Take `O=C(CCc1ccc(O)cc1)c1c(O)cc(O)cc1O`: the result in test [18] and in test [2] was inactive. The Potency entry in [1], in [3], in test [10], in test [11], in test [20] and in test [14] was “inactive” throughout. In addition, the Potency result in test [16] and in test [17] was “inactive” each time. Besides, the Potency in [4] was 0.118 µM (active); in test [7] it was 0.118 µM (active); in [13], 6.62 µM (active); in test [19], 1.22 µM (active).
